KB-V1 MDR tox: KB-V1 MDR subline cytotoxicity | 3.4% of 400,000 active | AID 1347076 | KB-V1 MDR cells viability, CellTiter-Glo, 72 h | Potency, µM (doses to about 46.1 µM), hits mostly cytotoxic; note: % is set by controls: 0 for no effect and ±100 for the full control effect; nearly all actives have a fitted effect of over 60% in size
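KB-V1 cells (P-gp-expressing MDR subline of KB-3-1) in phenol-red-free DMEM with 10% FBS were exposed to library compounds over a concentration series for 72 h at 37 degrees C. Viability read by CellTiter-Glo luminescence; concentration-effect curves fitted after normalization.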
ATXN viability: cell viability loss in ATXN counter-screen. S2 cells (HEK-293 line with an ATXN2-luciferase reporter) viability, CellTiter-Fluor protease fluorescence, 24 h. AID 651635. Potency, µM (doses to about 56.7 µM), hits mostly cytotoxic. 0.49% of 400,000 active; note: nearly all actives have a fitted effect of over 40% in size
HT1080 IDH1KD tx: toxicity to HT-1080 IDH1 knockdown cells (counter line); HT-1080 IDH1 knockdown viability, ATP luminescence, 48 h; Potency, µM (top dose mostly 46.1 µM), for the others: top-dose activity, negative = toxicity, usual class: cytotoxic; 2% of 360,000 active;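 note: 0% = DMSO wells and -100% = cell-free medium wells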
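% activity derives from luminescence (CellTiter-Glo), normalised to DMSO and no-cell wells. HT-1080-IDH1KD cells, 750/well, had 48 h compound exposure at 37 °C.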
HT1080NT lethal: kills 2HG-producing HT-1080-NT fibrosarcoma cells; 1.6% of 360,000 active; HT-1080-NT fibrosarcoma viability, CellTiter-Glo ATP luminescence, 48 h; Potency, µM (titrated, usually from 46.1 µM), for the others: at the highest dose activity, negative = less viability, hits mostly cytotoxic;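 note: NT is the 2HG producing partner of a matched IDH1 knockdown line; 0% = DMSO-treated cells and -100% = media-only wells without cells; nearly all actives have a fitted effect of over 55% in size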
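HT-1080-NT fibrosarcoma cells (2HG-overproducing), 750 cells/well in RPMI with 5% FBS, dosed after 2 h and incubated 48 h at 37C. CellTiter-Glo luminescence normalized to DMSO and no-cell wells; concentration-response curves fitted and classed.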
ATXN2 expr inh: inhibitors of ATXN2 expression. HEK-293 ATXN2-luciferase reporter, luminescence, 24 h. Potency, µM (highest dose often 57 µM), inactives show at the top dose activity change, negative = inhibition, most hits filed as inhibitors. 0.72% of 360,000 active; note: % is set by controls: 0 for no effect and ±100 for the full control effect; nearly all actives have a fitted effect of over 55% in size
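ATXN2-luciferase reporter cells (luciferase flanked by upstream and downstream ATXN2 gene portions) were treated 24 h at 37 °C with compounds at up to 57 uM. SteadyGlo luminescence gave expression; GF-AFC fluorescence gave viability.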
KB-3-1 cytotox: KB-3-1 parental cell cytotoxicity. Potency, µM (titrated, usually from 46.1 µM), usual class: cytotoxic. AID 1347075. 1.4% of 400,000 active. KB-3-1 viability, CellTiter-Glo ATP luminescence, 72 h; note: % is set by controls: 0 for no effect and ±100 for the full control effect; nearly all actives have a fitted effect of over 60% in size
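Cytotoxicity measured as CellTiter-Glo luminescence after 72 h at 37 C. Compound titrations were pinned onto drug-naive KB-3-1 parental adenocarcinoma cells grown in DMEM with 10% FBS, and normalized data fitted to concentration-response curves.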
* = called active by the depositor; i = inactive; ? = inconclusive; / = no result shown; [ ] = another dose, or the depositor's remark. Sampled rows, rich in hits. Any-hit rate of the full collection: about 6.2%. Calls come from the whole dose curve; as a rule, active = well fitted curve in the direction sought with a large enough effect; inconclusive = small, poorly fitted or top-dose-only effect, or another doubt; inactive = no such curve, though single readings can be large; an effect the other way counts as inactive or inconclusive. Potency is the fitted concentration of half-maximal effect.

SMILES	KB-V1 MDR tox	ATXN viability	HT1080 IDH1KD tx	HT1080NT lethal	ATXN2 expr inh	KB-3-1 cytotox
CC1CCN(C(=O)Cn2c(SCC(=O)Nc3nccs3)nc3ccccc32)CC1	4.61µM*	i	-2.5%	-3.8%	-12.1%	i
COc1ccccc1CNc1nc(NCc2cccs2)nc2ccsc12	i	?	?	?	?	i
CCc1ccc(NS(=O)(=O)c2ccc3[nH]cc(C(=O)NCCCOC(C)C)c(=O)c3c2)cc1	i	i	/	/	13.6%	i
O=S(=O)(c1ccccc1)c1nc(-c2ccc(F)cc2)oc1NCc1ccccc1	i	?	/	/	-1.8%	i
CC(C)(C)CC(C)(C)NCC(O)COc1c(F)cc(Br)cc1F (centres undefined)	20.6µM*	?	20.6µM*	20.6µM*	?	?
Cc1cc(C)cc(NC(=O)Cc2c(C(=O)O)c(C)cn2C)c1	i	?	/	/	0.8%	i
COc1ccc(CCC(C)=O)cc1	/	i	/	/	6.1%	/
CCOC(=O)c1cc2c(=O)n3ccccc3nc2n(CC2CCCO2)c1=NC(=O)c1cccc(C(F)(F)F)c1 (centres undefined)	i	i	/	/	8.1%	i
Cc1c(Cl)ccc2sc(N3CCN(C(=O)CS(=O)(=O)c4ccccc4)CC3)nc12	i	?	/	/	20µM*	i
CN1C(=O)/C(=C/c2ccc(O)c([N+](=O)[O-])c2)NC1=S	i	25.1µM*	-0.9%	-8.1%	-10.6%	i
COc1ccc(-n2c(=O)c3sc4ccccc4c3n(Cc3ccccc3)c2=O)cc1	i	i	/	/	11.8%	i
COc1cc(/C=N/NC(=O)c2cc(-c3ccccc3OC(C)C)nc3ccccc23)ccc1O	11.6µM*	?	?	-20.2%	30.8%	18.4µM*
Cc1ccc(-c2c(C#N)c(N)n3c(nc4ccccc43)c2C#N)cc1	?	i	?	?	?	13µM*
Cc1c(Cl)cccc1Nc1nn2c(=O)c3ccc(C(=O)NCCc4ccccc4)cc3nc2s1	i	/	/	/	/	i
COc1ccc(C2/C(=C(/O)c3ccccc3)C(=O)C(=O)N2c2ccccn2)cc1 (centres undefined)	i	i	8.6%	?	13.5%	i
CC1(C)CCc2cc(-c3ccn(S(=O)(=O)c4ccccc4Cl)n3)ccc2O1	?	i	-25.8%	-5.5%	65.7%	i
Cc1ccc(NC(=S)NCc2ccccc2)cc1S(=O)(=O)N1CCCCC1	13µM*	?	-7.6%	-10.0%	/	?
O=C(COc1ccccc1CNC[C@H]1O[C@@H](n2ccc(=O)[nH]c2=O)[C@H](O)[C@@H]1O)N1CCCCC1	i	i	13.0%	10.5%	5.6%	i
COC(=O)c1sc(N2C(=O)c3oc4ccccc4c(=O)c3C2c2cccs2)nc1C (centres undefined)	?	i	8.9%	6.9%	-17.7%	18.4µM*
COc1ccccc1CNC(=O)CSc1cc(C)[nH]c(=O)n1	i	i	/	/	2.3%	i
COC(=O)c1cn(C(=O)c2ccc(C)cc2C)c2ccccc12	i	i	6.51µM*	?	-19.2%	?
COc1ccccc1Nc1nc(N)nc(CSc2nc(C)cc(C)n2)n1	13µM*	i	0.3%	-1.2%	0.3%	?
O=C(/C=C/[C@H]1O[C@@H](n2cnc3c(NC(=O)c4ccccc4)ncnc32)[C@H](O)[C@@H]1O)NCC(c1ccccc1)c1ccccc1	i	i	1.0%	-14.6%	8.5%	i
O=C(Nc1ccc(Cl)cc1)c1cccc(N2C(=O)C3C4CCC(C4)C3C2=O)c1 (centres undefined)	8.2µM*	i	-3.5%	-5.8%	0.0%	?
CC(C)CCC(CCNCc1ccccn1)c1ccc(Cl)cc1 (centres undefined)	10.3µM*	i	?	?	-37.5%	?
SMILES	KB-V1 MDR tox	ATXN viability	HT1080 IDH1KD tx	HT1080NT lethal	ATXN2 expr inh	KB-3-1 cytotox
O=C(Cc1ccc(Cl)cc1)Nc1ccccc1Sc1ccccc1	23.1µM*	i	-5.8%	-12.8%	-6.3%	?
Cc1nn(CC(=O)Nc2cc(S(=O)(=O)N(C)C)ccc2Cl)c(C)c1[N+](=O)[O-]	20.6µM*	i	-3.3%	7.9%	0.3%	i
Cc1ccc2c(c1)c1c(c(=O)n(Cc3ccccc3)c(=O)n1CC(=O)Nc1ccccc1F)n2C	i	?	/	/	7.1%	i
COc1cc2c(cc1OC)C(C)N(CC(=O)Nc1ccc(C)c(S(=O)(=O)N3CCOCC3)c1)CC2 (centres undefined)	i	i	?	16.4µM*	/	i
Nc1ncnc2c1c(-c1cnc3[nH]ccc3c1)nn2C1CCCC1	/	/	/	/	19.3µM*	/
COc1ccc(CCNC(=O)C2CCN(Cc3nc(-c4ccccc4F)oc3C)CC2)cc1OC	16.4µM*	i	-1.5%	-14.8%	-1.7%	i
Cc1nn(Cc2ccccc2)c(Cl)c1C(=O)NCc1ccc(C)n1C	14.6µM*	?	0.6%	2.3%	-1.2%	i
COc1ccccc1NC(=O)c1nc(S(=O)(=O)Cc2ccccc2)ncc1Cl	?	?	3.66µM*	11.6µM*	?	7.31µM*
CC(=O)OCc1cnc(C)c2oc(=O)c(C(=O)Nc3cccc(F)c3)cc12	i	i	/	/	-1.7%	i
O=C(NCCc1ccc(Cl)cc1)c1cc(-c2ccccc2)n[nH]1	i	i	/	/	-29.2%	i
CC(C)Nc1nnc(SCC(=O)Nc2ccc3c(c2)C(=O)c2ccccc2C3=O)s1	10.3µM*	i	?	-11.1%	-4.2%	?
COc1ccc(OC)c(Nc2nc(N)nc(-c3cc4ccccc4o3)n2)c1	14.6µM*	i	2.0%[9.24 µM]	-27.9%	3.6%	?
COc1ccccc1CN1CCC2(CC1)c1ccccc1[C@@H](NC(=O)c1ccco1)[C@@H]2OC	/	i	/	/	/	/

Assay outcomes (PubChem)
